# Source: PubChem BioAssay (Tox21)
# Inconclusive results are not listed. Values without a mark were called inactive. Calls of active or inactive are those of the source. Calls come from the whole dose curve; as a rule, active = well fitted cell-killing curve with a large enough effect in the repeat runs; inconclusive = weak or mixed curves, or effect the other way; inactive = flat fitted curve, though single readings scatter.
# Experiment: qHTS assay to identify small molecule that activate the aryl hydrocarbon receptor (AhR) signaling pathway - cell viability counter screen (AID 743086); note: nearly all actives have a fitted effect of over 45% in size;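 for viability change, negative = cytotoxic: HepG2 liver cells carrying the AhR DRE luciferase reporter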
# Settings: HepG2-AhR-luc viability, CellTiter-Fluor, 24 h; series mostly up to 70.3 µM; viability change, negative = cytotoxic: at the top concentration
# Source text: U.S. Tox21 Program National Center for Advancing Translational Sciences [NCATS] NIH Chemical Genomics Center [NCGC] U.S. Environmental Protection Agency [EPA] National Institutes of Environmental Health Sciences [NIEHS] National Toxicology Program [NTP] U.S. Food and Drug Administration [FDA] Tox21 Assay overview: The Aryl hydrocarbon Receptor (AhR), a member of the family of basic helix-loop-helix transcription factors, is crucial to adaptive responses to environmental changes. AhR mediates cellular responses to environmental pollutants such as aromatic hydrocarbons through induction of phase I and II enzymes but also interacts with other nuclear receptor signaling pathways A cell based HepG2-AhR-luc assay (HG2L7.5c1 cell line, developed by Dr. Michael S. Denison, University of California at Davis) was used to assess the activation of AhR. HepG2 (human hepatocellular carcinoma) cells were stably transfected with an Ah receptor-responsive firefly luciferase reporter gene plasmid containing 20 dioxin responsive elements and luciferase reporter gene. Increased luciferase activity can be used to identify the compounds that induce AhR activation. The cytotoxicity of the compounds screened against the HepG2-AhR-luc cell line was tested in parallel by measuring the cell viability using CellTiter-Fluor assay in the same wells.
# Tox21 Assay Protocol Summary: 4000 cells in 5 uL/well were dispensed into white wall/solid bottom 1536-well plates using a Multidrop Combi (Thermo Fisher Scientific Inc., Waltham, MA) dispenser. After the assay plates were incubated at 37C for 5 h, 23 nL of compound or DMSO vehicle was transferred to the assay plates by a pintool station (Kalypsys, San Diego, CA). The plates were incubated at 37C for 24 hr. For cell viability measurement, 1 ul/well of CellTiter-Fluor reagent (Promega, Madison, WI) was added into the assay plates using a Flying Reagent Dispenser (FRD) (Aurora Discovery, CA),and then the assay plates were incubated at 37C for 30 min. The fluorescence intensity in the plates was measured using a ViewLux plate reader (PerkinElmer, Shelton, CT), followed by the addition of 4 uL of ONE-Glo Luciferase Assay reagent (Promega) using an FRD (Aurora Discovery). After the assay plates were incubated at room temperature for 30 min, luminescence intensity was measured using a ViewLux plate reader (Perkin Elmer).
# % is set by controls: 0 for no effect and ±100 for the full control effect; potency is the fitted concentration of half-maximal effect.
Structure (SMILES),"viability change, negative = cytotoxic",Potency
O=C(Cl)C(Cl)(Cl)Cl,4.22% [at 95 µM],–
ClC1=C(Cl)C2(Cl)C(CBr)CC1(Cl)C2(Cl)Cl (stereo not given),–,inactive
C=CCN1CC[C@]23CCCC[C@H]2[C@H]1Cc1ccc(O)cc13,-1.62%,–
NNC(N)=O,1.76% [at 95 µM],–
C=C(Cl)CCl,1.87%,–
O=C1CC(=O)NC(=O)N1,-22.6%,–
CC[C@@H](CO)NC(=O)[C@@H]1C=C2c3cccc4[nH]cc(c34)C[C@H]2N(C)C1,-0.861%,–
O=C(O)c1c(Cl)ccc2cc(Cl)cnc12,2.31%,–
[O-][Br+2]([O-])O,0.308%,–
O=P(O)(O)c1ccccc1,-0.469%,–
CCC1(c2ccccc2)C(=O)N(COC)C(=O)N(COC)C1=O,3.8%,–
OCC(Cl)CCl (stereo not given),0.747%,–
CNC(=O)Oc1ccccc1C(C)C,10.1%,–
Brc1c(Br)c(Br)c(Br)c(Br)c1Br,2.59% [at 8.47 µM],–
CCN(CC)C1CCCCC1,13.5%,–
C=C1CC[C@@]2(O)[C@H]3Cc4ccc(O)c5c4[C@@]2(CCN3CC2CC2)[C@H]1O5,-1.03%,–
ClCOCCl,2.67% [at 95 µM],–
CCCCCCC1CCOC1=O (stereo not given),-2.02%,–
Clc1nc(Cl)nc(Nc2ccccc2Cl)n1,7.96%,–
CC1N=C(N)OC1c1ccccc1 (stereo not given),0.762%,–

Structure (SMILES),"viability change, negative = cytotoxic",Potency
Cc1ccc(-c2nc3ccc(C)cn3c2CC(=O)N(C)C)cc1,6.71%,–
CCC(C)(C#N)N=NC(C)(C#N)CC (stereo not given),15.4%,–
NC(=O)OCCCc1ccccc1,7.91%,–
CCCCOC(C)=O,1.57% [at 95 µM],–
BrCC1CO1 (stereo not given),3.41% [at 95 µM],–
C=CC1(C)OC(=O)N(c2cc(Cl)cc(Cl)c2)C1=O (stereo not given),–,inactive
CCCOc1nn(C(=O)NS(=O)(=O)c2ccccc2C(=O)OC)c(=O)n1C,-0.515%,–
O=C(Cl)CCl,12.4% [at 95 µM],–
CC(C)NCC(O)c1ccc([N+](=O)[O-])cc1 (stereo not given),-19.2%,–
COP(=O)(O)OC,-4.53% [at 95 µM],–
COC(=O)c1ccc(CBr)cc1,-0.181% [at 95 µM],–
CCSC(=O)Cl,-3.23% [at 95 µM],–
CC(C)[N+](C)(CCC(C(N)=O)(c1ccccc1)c1ccccc1)C(C)C,-2.75% [at 32.5 µM],–
NNCc1ccccc1,-2.11% [at 95 µM],–
CCc1cc(OC)c(C[C@H](C)N)cc1OC,–,63.7 µM (active)
CCCC(C)(COC(N)=O)COC(N)=O,–,inactive
C[C@H](N)C(=O)c1ccccc1,–,inactive
O=C(O)C(Cl)Br (stereo not given),-3.57% [at 95 µM],–
CC(C)(N)Cc1ccc(Cl)cc1,-0.199%,–
Clc1ccc(C(Cl)(Cl)Cl)cn1,13.3%,–
